Data reported in PubChem BioAssay (NCI).
Compounds without any hit were thinned out: in the full panel of roughly 83,000, 20% have a hit.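 For each line, cells grew in 96-well plates with the test compound present at a single concentration for 48 hours.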 A number with no mark means an inactive call. Calls of active or inactive are those of the source. How the source made its calls: active means growth percent below 10; inactive means the rest.

Key:
Assay in all cases: NCI-60 one-dose screen, 48 h (100 = growth as untreated, 0 = no growth, -100 = all killed)
Conditions in all cases: 10 µM unless noted
[1] = test system: DU-145 prostate
[2] = test system: K-562 leukemia
[3] = test system: MALME-3M melanoma
[4] = test system: MDA-MB-231 breast
[5] = test system: RXF 393 renal
[6] = test system: SF-268 CNS
[7] = test system: SF-295 CNS
[8] = test system: SF-539 CNS
[9] = test system: UACC-257 melanoma
[10] = test system: M14 melanoma
[11] = test system: HCT-15 colon
[12] = test system: HT29 colon
[13] = test system: SNB-75 CNS
[14] = test system: SNB-19 CNS
[15] = test system: U251 CNS
[16] = test system: PC-3 prostate
[17] = test system: SK-MEL-5 melanoma
[18] = test system: UACC-62 melanoma
[19] = test system: LOX IMVI melanoma
[20] = test system: SK-MEL-28 melanoma

| SMILES | growth [1] | growth [2] | growth [3] | growth [4] | growth [5] | growth [6] | growth [7] | growth [8] | growth [9] | growth [10] | growth [11] | growth [12] | growth [13] | growth [14] | growth [15] | growth [16] | growth [17] | growth [18] | growth [19] | growth [20] |
| --- | --- | --- | --- | --- | --- | --- | --- | --- | --- | --- | --- | --- | --- | --- | --- | --- | --- | --- | --- | --- |
| O=C(Nc1ccc(C(=O)/C=C/c2ccc(N3CCOCC3)cc2)cc1)Nc1ccc([N+](=O)[O-])cc1 | 98% | 68.6% | 108% | 94.8% | 119% | 97.1% | 103% | 109% | 99% | 110% | 92.9% | 88.6% | 94.7% | 98.4% | 85.7% | 85.5% | 95.1% | 79.6% | 107% | 109% |
| O=C1/C(=C\c2cccn2Cc2ccccc2)c2ccccc2N1c1c(Cl)cccc1Cl | 95.2% | 87.6% | 54% | 28.9% | 68% | 80.6% | 77.5% | 95.4% | 87.2% | 77% | 4.9% (active) | 52.4% | 59.1% | 79.7% | 74.8% | 51.4% | -5.28% (active) | 42% | 88.8% | 98.4% |
| Cc1cc(N2CCCCCC2)nc(N2CCN(CC(=O)Nc3ccc4c(ccn4Cc4ccccc4)c3)CC2)n1 | 70.7% | 12.1% | 50.9% | 54.6% | 6.02% (active) | 71.2% | 20.4% | 55.7% | 61.3% | 15.6% | 30.8% | 6.45% (active) | 69.6% | 67.3% | 39.2% | 29% | 46.9% | 49.2% | 44.1% | 51.8% |
| COc1cc2c(c(OC)c1)C1c3cc(OC)ccc3NC(=O)N1CC2 (stereo not given) | 102% | 30.8% | 75.5% | 66.5% | 98.2% | 80.4% | 74% | 85.1% | 90.8% | 59.4% | 49.7% | 32.3% | 83.2% | 87.5% | 74.9% | 77.7% | 82.2% | 66% | 89.7% | 88.9% |
| CN(C)c1ccc(N=Nc2ccc3ccccc3c2)cc1 | 98.9% | 82.6% | 101% | 69.5% | 97.7% | 87.8% | 107% | 93% | 102% | 99.1% | 55.5% | 78.7% | 77.4% | 100% | 76.3% | 75.6% | 87.3% | 90.8% | 72.6% | 103% |
| CCN(CC)c1ccc(/C=C/C=C2\NC(=O)NC2=O)cc1 | 40.8% | 13.9% | 51.8% | 64.1% | 2.31% (active) | 54.8% | 24.1% | 10.4% | 43% | 17.7% | 29.5% | -30.1% (active) | 33.8% | 34.6% | 29.1% | 18.9% | 8.64% (active) | 33% | 33.2% | 57.5% |
| C=C(C)[C@@H]1CC[C@]2(c3ncc(C)o3)CC[C@]3(C)[C@H](CC[C@@H]4[C@@](C)(CCC#N)[C@H](C(=C)C)CC[C@]43C)[C@@H]12 | -76.4% [100 µM] (active) | 4.09% [100 µM] (active) | -87.5% [100 µM] (active) | -96.1% [100 µM] (active) | -83.6% [100 µM] (active) | -66.2% [100 µM] (active) | -81.7% [100 µM] (active) | -94.3% [100 µM] (active) | -80.5% [100 µM] (active) | -68.4% [100 µM] (active) | -69.3% [100 µM] (active) | -69.8% [100 µM] (active) | -86.8% [100 µM] (active) | -95% [100 µM] (active) | -82.4% [100 µM] (active) | -64.1% [100 µM] (active) | -92.1% [100 µM] (active) | -91% [100 µM] (active) | -83.6% [100 µM] (active) | -89.1% [100 µM] (active) |
| CCOc1cc(/C=N\NC(=O)N/N=C/c2ccc(O)c(OCC)c2)ccc1O | 14.9% | 10.6% | 60.2% | 51.5% | 24.9% | 45.7% | 18% | -9.06% (active) | 61.9% | 19.3% | 28.7% | 27.6% | 0.378% (active) | 39.8% | 33.7% | 33% | 11.5% | 26.2% | 42.6% | 52.3% |
